Among the data in PubChem BioAssay are nuclei count and inhibition of aggregation values, retold here.

The source made the active and inactive calls.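 The calls were made as follows: active = visual image review flags a hit and inhibition of aggregation exceeds 20%; inconclusive = visual hit but inhibition at or below 20%; inactive = no hit on visual image review.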

The assay in a line: inhibitors of mutant huntingtin aggregation, primary screen, imaging, exon1htt(103Q)mCFP cells, high-content imaging (AID 483).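 Also: compound exposure lasted 3 days before fixation.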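 As to nuclei count: percent of the per-plate median nuclei count of sample wells.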 Particulars: exon1htt(103Q)mCFP cell line, aggregate imaging, at 2 µM; inhibition of aggregation: stronger effect = higher value; nuclei count: measured here: cell count, toxicity.
Regarding `CC(C)(C)NC(=O)CSc1nnc(-c2ccccn2)n1-c1ccccc1`, the nuclei count came to 86.7% and the inhibition of aggregation was -12.9% (inactive).

For `O=C(COC(=O)c1cncc(Br)c1)NCCC1=CCCCC1`, the nuclei count came out at 107% and the inhibition of aggregation was 6% (inactive).

Regarding `COc1ccc(S(=O)(=O)Nc2ccccc2OC)cc1C`, the inhibition of aggregation is 0.3% (inactive) and the nuclei count is 96.5%.

In the case of `Nc1nc2n(n1)C(c1cccc(Br)c1)CC(c1ccc(F)cc1)N2` (stereo not given), the nuclei count turned out to be 110% and the inhibition of aggregation is 9.7% (inactive).

For the compound `O=C(NC1CCCCC1)N(Cc1ccccc1)Cc1ccco1`, the inhibition of aggregation is 0.2% (inactive) and the nuclei count was found to be 90.9%.

For `O=C(O)CCn1[nH]c(=O)ccc1=O`, the nuclei count turned out to be 67.3% and the inhibition of aggregation is 37% (active).

For `COc1ccc(C(=O)Nc2ccccc2C(=O)NCCN2CCOCC2)cc1`, the inhibition of aggregation was -3.2% (inactive) and the nuclei count came out at 98.2%.

For `CCc1ccccc1NC(=O)CCc1nc(-c2ccc(C)cc2)no1`, the inhibition of aggregation was -4% (inactive) and the nuclei count worked out at 103%.

In the case of `Cc1cc(NS(=O)(=O)c2ccc(NC(=O)Nc3ccc4c(c3)OCO4)cc2)no1`, the nuclei count is 108% and the inhibition of aggregation is -12.8% (inactive).

In the case of `CCOC(=O)c1ccc(NC(=O)CSCc2ccco2)cc1`, the nuclei count was determined as 108% and the inhibition of aggregation is -9.1% (inactive).

`Cc1cc(NC(=O)CSc2nccn2-c2ccc(F)cc2)no1`: the nuclei count was 111% and the inhibition of aggregation was -13.1% (inactive).

On to `O=C(COC(=O)C1CC1)c1c[nH]c2ccccc12`, for which the inhibition of aggregation was 3% (inactive) and the nuclei count turned out to be 114%.

For the compound `O=C(CCS(=O)(=O)c1cccc2nonc12)Nc1cccc2c1CCCC2`, the inhibition of aggregation is -20.7% (inactive) and the nuclei count is 109%.

Consider `COc1cccc(NC(=O)N(Cc2ccco2)C(C)c2cccs2)c1` (stereo not given), for which the inhibition of aggregation is -16.2% (inactive) and the nuclei count came out at 103%.

In the case of `Cc1csc2ncc(C(=O)N3CCc4ccccc43)c(=O)n12`, the nuclei count stood at 104% and the inhibition of aggregation was -17% (inactive).
